Consider 16 sequences from the OligoGym collection.
Further: reference of the scale not given here.

For one assay, the target named is RIN3. As to the kind of experiment: pooled miR-30 sensor sort-seq; sequence = guide strand. As to conditions: shRNA.
Take TTGCCAACAACTGGAACCGGAC: the sensor-assay potency score (higher = more potent) was -1.3. On to TTTGATGAGCTTCTCCAGGATG, for which the sensor-assay potency score (higher = more potent) is -0.966. On to TGTTTTGATGAGCTTCTCCAGG, for which the sensor-assay potency score (higher = more potent) was -1.05.

Turning to TTCCTTAATGGTGTATTCGAGC, the sensor-assay potency score (higher = more potent) is -0.939. The same measure, in the same setting: for TAAGTCTCTACTGACACAGTAG the value was -0.266; for TTGAGCTGGGTCATCATGGTGC, 0.23; for TAGATGAGTTTGCAGGTCTTGA, -0.805. With TGTCTAGCTGCTTCTTGCCGGG, the sensor-assay potency score (higher = more potent) was -0.191. Same read-out and setting: to TTTGCCAACAACTGGAACCGGA belongs -0.35. Same read-out and setting: for TAACTGGTTCTCCTTGAGCTGC the value was -1.24; for ATCTCCTGCAGCATCTCCGTGC, -0.98.

With TATTCGAGCACCTCGGCCGAGC, the sensor-assay potency score (higher = more potent) was -1.09.

A further assay addresses RIT1. Described as above. As to conditions: shRNA.
With TAGCCTCTTCCATACACTGTTT, the sensor-assay potency score (higher = more potent) is -0.898. TATAGTAGCGGTATGCAGCAGA displayed a sensor-assay potency score (higher = more potent) of 0.384.

In the case of TTAGCCTCTTCCATACACTGTT, the sensor-assay potency score (higher = more potent) is -0.476. TAAACTCTGCCTGTCCAGCTGT had a sensor-assay potency score (higher = more potent) of 0.108.
